In PubChem BioAssay (NCATS):
Several values for one entry are separate records, joined by “and”; a condition that tells them apart may be missing. Identical values can stand only once. Inconclusive results are not listed. Activity calls are given as the source filed them. Unless noted, calls follow the shape of the dose curve; as a rule, active = well fitted curve in the direction sought with a large enough effect; inconclusive = small, poorly fitted or top-dose-only effect, or another doubt; inactive = no such curve, though single readings can be large; an effect the other way counts as inactive or inconclusive.

Legend:
MKL-2 = assay: qHTS assay to identify novel small-molecules to repurpose for Merkel cell carcinoma treatment (AID 1296009); details: MCC and control cell lines, CellTiter-Glo viability, 72 h; series mostly up to 46 µM; also: % is scaled to controls: 0 for no effect and ±100 for the full control effect; nearly all actives have a fitted effect of over 60% in size
Method in brief: (§1)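 Luminescence from CellTiter-Glo, read 10 min after addition at room temperature, reported viability following a 72 hr, 37 degree celsius treatment with NPC or MIPE compounds in titration; values normalized to plate controls.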

UISO = assay: as above; details: MCC and control cell lines, CellTiter-Glo viability, 72 h; series mostly up to 46 µM
Method in brief: as §1

WaGa = assay: as above; details: MCC and control cell lines, CellTiter-Glo viability, 72 h; series mostly up to 46 µM
Method in brief: as §1

C33A = assay: Primary qHTS to identify gynecologic anti-cancer compounds using libraries of approved drugs and bioactive compounds (AID 1345084); details: Gynecologic cancer cell panel viability, ATPlite luminescence, 48 h; series mostly up to 57.5 µM; also: % is scaled to controls: 0 for no effect and ±100 for the full control effect; nearly all actives have a fitted effect of over 55% in size
Method in brief: (§2)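 ATP-based viability (ATPlite), 1,000 cells/well, 16 h pre-incubation, 48 h compound at 37 C, 5% CO2, 15 min RT before read.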

CASKI = assay: as above; details: Gynecologic cancer cell panel viability, ATPlite luminescence, 48 h; series mostly up to 57.5 µM
Method in brief: as §2

Es-2 = assay: as above; details: Gynecologic cancer cell panel viability, ATPlite luminescence, 48 h; series mostly up to 57.5 µM
Method in brief: as §2

HeLa = assay: as above; details: Gynecologic cancer cell panel viability, ATPlite luminescence, 48 h; series mostly up to 57.5 µM
Method in brief: as §2

Hek293T = assay: as above; details: Gynecologic cancer cell panel viability, ATPlite luminescence, 48 h, control line for the selectivity index; series mostly up to 57.5 µM
Method in brief: as §2

JEG-3 = assay: as above; details: Gynecologic cancer cell panel viability, ATPlite luminescence, 48 h; series mostly up to 57.5 µM
Method in brief: as §2

OV90 = assay: as above; details: Gynecologic cancer cell panel viability, ATPlite luminescence, 48 h; series mostly up to 57.5 µM
Method in brief: as §2

PA-1 = assay: as above; details: Gynecologic cancer cell panel viability, ATPlite luminescence, 48 h; series mostly up to 57.5 µM
Method in brief: as §2

SKOV3 = assay: as above; details: Gynecologic cancer cell panel viability, ATPlite luminescence, 48 h; series mostly up to 57.5 µM
Method in brief: as §2

Tov-21-G = assay: as above; details: Gynecologic cancer cell panel viability, ATPlite luminescence, 48 h; series mostly up to 57.5 µM
Method in brief: as §2

Tov112D = assay: as above; details: Gynecologic cancer cell panel viability, ATPlite luminescence, 48 h; series mostly up to 57.5 µM
Method in brief: as §2

[1] = Drug repurposing screens with cells derived from glioblastoma tumor samples (AID 1345199); details: GBM patient neurospheres viability, ATP luminescence, 48 h; also: nearly all actives have a fitted effect of over 40% in size; also: potency is read from the fitted curve at half-maximal effect; as to activity, negative = cell killing: % is scaled to controls: 0 for no effect and ±100 for the full control effect
Method in brief: (§3)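 Primary testing used CD133+ neurospheres from four GBM patients, seven concentrations, 48 h exposure and ATP-based viability; confirmation added three slower-growing patient lines.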

astro = assay: as above; details: viability, ATP luminescence, 48 h; series mostly up to 45.9 µM
Method in brief: as §3

CAOV3 = assay: Primary qHTS to identify gynecologic anti-cancer compounds using libraries of approved drugs and bioactive compounds (AID 1345084); details: Gynecologic cancer cell panel viability, ATPlite luminescence, 48 h; series mostly up to 57.5 µM; also: % is scaled to controls: 0 for no effect and ±100 for the full control effect; nearly all actives have a fitted effect of over 55% in size
Method in brief: as §2

[2] = biological target: Nuclear receptor subfamily 1 group I member 2 (Rattus norvegicus) (UniProt Q9R1A7); assay: qHTS assay for small molecule activators of the rat pregnane X receptor (rPXR) signaling pathway (AID 651751; call rule not given here; also: 0% is about no effect); details: rPXR reporter cells, luciferase (One-Glo), 24 h
Chain of Nuclear receptor subfamily 1 group I member 2 (Rattus norvegicus) (Q9R1A7 whole entry, looked up): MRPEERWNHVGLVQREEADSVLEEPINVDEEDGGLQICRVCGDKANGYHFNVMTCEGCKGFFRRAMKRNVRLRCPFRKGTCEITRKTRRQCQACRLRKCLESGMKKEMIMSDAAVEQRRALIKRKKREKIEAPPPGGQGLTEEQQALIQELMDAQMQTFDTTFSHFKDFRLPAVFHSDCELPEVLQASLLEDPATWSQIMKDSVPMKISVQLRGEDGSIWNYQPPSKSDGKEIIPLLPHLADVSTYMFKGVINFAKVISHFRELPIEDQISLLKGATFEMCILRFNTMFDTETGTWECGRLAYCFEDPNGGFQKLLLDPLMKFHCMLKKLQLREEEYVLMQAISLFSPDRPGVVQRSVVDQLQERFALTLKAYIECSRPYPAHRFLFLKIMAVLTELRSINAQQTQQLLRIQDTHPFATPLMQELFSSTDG

[3] = at 45.9 µM (top of the series), tumour line B
[4] = at 45.9 µM (top of the series), tumour line D
[5] = at 46 µM (top of the series), tumour line A

NCc1cccnc1
inactive: Potency (MKL-2) | Potency (UISO) | Potency (WaGa) | Potency (C33A) | Potency (CASKI) | Potency (Es-2) | Potency (HeLa) | Potency (Hek293T) | Potency (JEG-3) | Potency (OV90) | Potency (PA-1) | Potency (SKOV3) | Potency (Tov-21-G) | Potency (Tov112D) | activity, negative = cell killing [1, 3] -7.53% | activity, negative = cell killing [1, 4] -1.09% | activity, negative = cell killing [1, 5] -28.1% | Potency (astro)

Nc1ccccc1C(=O)OCC(O)CO (stereo not drawn)
inactive: Potency (MKL-2) | Potency (UISO) | Potency (WaGa) | Potency (C33A) | Potency (CASKI) | Potency (Es-2) | Potency (HeLa) | Potency (Hek293T) | Potency (JEG-3) | Potency (OV90) | Potency (PA-1) | Potency (SKOV3) | Potency (Tov-21-G) | Potency (Tov112D)

CNC(=O)NC(O)C(Cl)(Cl)Cl (stereo not drawn)
inactive: Potency (MKL-2) | Potency (UISO) | Potency (WaGa) | Potency (C33A) | Potency (CAOV3) | Potency (CASKI) | Potency (Es-2) | Potency (HeLa) | Potency (JEG-3) | Potency (OV90) | Potency (PA-1) | Potency (SKOV3) | Potency (Tov-21-G) | Potency (Tov112D) | activity, negative = cell killing [1, 3] -2.48% | activity, negative = cell killing [1, 4] 7% | activity, negative = cell killing [1, 5] -5.01% | Potency (astro)

CN1C[C@@H](NS(=O)(=O)N(C)C)C[C@@H]2c3cccc4c3c(cn4C)C[C@H]21
inactive: Potency (MKL-2) | Potency (UISO) | Potency (WaGa) | Potency (C33A) | Potency (CAOV3) | Potency (CASKI) | Potency (Es-2) | Potency (HeLa) | Potency (Hek293T) | Potency (JEG-3) | Potency (OV90) | Potency (PA-1) | Potency (SKOV3) | Potency (Tov-21-G) | Potency (Tov112D) | activity, negative = cell killing [1, 3] -15.4% | activity, negative = cell killing [1, 4] -25.6% | Potency (astro)
active: Potency ([1]; tumour line A) 10 µM

CCOC(=O)NC(C)(C)Cc1ccc(Cl)cc1
inactive: Potency (MKL-2) | Potency (UISO) | Potency (WaGa) | Potency (C33A) | Potency (CAOV3) | Potency (CASKI) | Potency (Es-2) | Potency (HeLa) | Potency (Hek293T) | Potency (JEG-3) | Potency (OV90) | Potency (PA-1) | Potency (Tov-21-G) | Potency (Tov112D) | activity, negative = cell killing [1, 3] 0.659% | activity, negative = cell killing [1, 4] -16.7% | Potency (astro)

CCNc1nc(Cl)nc(NCC)n1
inactive: Potency (MKL-2) | Potency (UISO) | Potency (WaGa) | Potency (C33A) | Potency (CASKI) | Potency (Es-2) | Potency (HeLa) | Potency (Hek293T) | Potency (JEG-3) | Potency (OV90) | Potency (PA-1) | Potency (SKOV3) | Potency (Tov-21-G) | Potency (Tov112D) | activity, negative = cell killing [1, 3] -2.74% | activity, negative = cell killing [1, 4] -21.4% | activity, negative = cell killing [1, 5] -24.7% | Potency (astro) | max response [2] -3.28%

COc1cc(C[C@@H](C)N)c(OC)cc1Br
active: Potency ([1]; tumour line A) 35.5 µM
inactive: Potency (MKL-2) | Potency (UISO) | Potency (WaGa) | Potency (C33A) | Potency (CAOV3) | Potency (Es-2) | Potency (HeLa) | Potency (Hek293T) | Potency (JEG-3) | Potency (PA-1) | Potency (SKOV3) | Potency (Tov-21-G) | Potency (Tov112D) | activity, negative = cell killing ([1]; at 108 µM (top of the series), tumour line B) -21.6% | Potency (astro)

O=C1NCN(c2ccccc2)C12CCN(CCCOc1ccc(F)cc1)CC2
inactive: Potency (MKL-2) | Potency (UISO) | Potency (WaGa) | Potency (C33A) | Potency (CAOV3) | Potency (CASKI) | Potency (Es-2) | Potency (HeLa) | Potency (JEG-3) | Potency (OV90) | Potency (PA-1) | Potency (SKOV3) | Potency (Tov-21-G) | Potency (Tov112D)

CC(Cc1ccccc1)NCc1ccccc1Cl (stereo not drawn)
active: Potency ([1]; tumour line A) 14.1 µM
inactive: Potency (MKL-2) | Potency (UISO) | Potency (WaGa) | Potency (C33A) | Potency (CAOV3) | Potency (CASKI) | Potency (Es-2) | Potency (HeLa) | Potency (Hek293T) | Potency (JEG-3) | Potency (OV90) | Potency (PA-1) | Potency (SKOV3) | Potency (Tov-21-G) | Potency (Tov112D) | activity, negative = cell killing [1, 3] -13.4% | activity, negative = cell killing [1, 4] -38.9% | Potency (astro)

CCOC(=O)c1cncn1C(C)c1ccccc1 (stereo not drawn)
inactive: Potency (MKL-2) | Potency (UISO) | Potency (WaGa) | Potency (C33A) | Potency (CAOV3) | Potency (CASKI) | Potency (Es-2) | Potency (HeLa) | Potency (Hek293T) | Potency (JEG-3) | Potency (OV90) | Potency (PA-1) | Potency (SKOV3) | Potency (Tov-21-G) | Potency (Tov112D) | activity, negative = cell killing ([1]; at 21.2 µM (top of the series), tumour line B) 0.856% | activity, negative = cell killing ([1]; at 21.2 µM (top of the series), tumour line D) -20.7% | Potency (astro)

Oc1c(Br)cc(Br)cc1Br
inactive: Potency (MKL-2) | Potency (UISO) | Potency (WaGa) | Potency (C33A) | Potency (CAOV3) | Potency (CASKI) | Potency (Es-2) | Potency (HeLa) | Potency (Hek293T) | Potency (JEG-3) | Potency (OV90) | Potency (PA-1) | Potency (SKOV3) | Potency (Tov-21-G) | Potency (Tov112D) | activity, negative = cell killing [1, 3] -7.26% | activity, negative = cell killing [1, 4] 14.2% | activity, negative = cell killing [1, 5] -28% | Potency (astro) | max response [2] 8.69% and -3.29%

Cc1nnc2n1-c1sc(CCC(=O)N3CCOCC3)cc1C(c1ccccc1Cl)=NC2
inactive: Potency (MKL-2) | Potency (UISO) | Potency (WaGa) | Potency (C33A) | Potency (CASKI) | Potency (Es-2) | Potency (HeLa) | Potency (Hek293T) | Potency (JEG-3) | Potency (OV90) | Potency (PA-1) | Potency (SKOV3) | Potency (Tov-21-G) | Potency (Tov112D) | activity, negative = cell killing [1, 3] -14.3% and -9.87% | activity, negative = cell killing [1, 4] -19.2% and -29.4% | activity, negative = cell killing [1, 5] -18.9% | Potency (astro)

COc1ccc(C(=O)N2CCCC2=O)cc1
inactive: Potency (MKL-2) | Potency (UISO) | Potency (WaGa) | Potency (C33A) | Potency (CAOV3) | Potency (CASKI) | Potency (Es-2) | Potency (HeLa) | Potency (Hek293T) | Potency (JEG-3) | Potency (OV90) | Potency (PA-1) | Potency (SKOV3) | Potency (Tov-21-G) | Potency (Tov112D) | activity, negative = cell killing [1, 3] -4.07% | activity, negative = cell killing [1, 4] -13.6% | Potency (astro)
